Experimental findings from the supplement of paper PMC11624193, “Coupling cellular drug-target engagement to downstream pharmacology with CeTEAM” (Nature Communications, 2024) are described below.

Each structure is given as a SMILES string. Structures can show the parent of a compound that is named as a salt. A number with no mark means an inactive call.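 Rule for the calls: active = log2 fold change beyond 2 SD from the library mean after excluding viability outliers; inactive = within 2 SD.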

This assay deals with PARP1 L713F-nLuc biosensor (HCT116) (UniProt P09874). Nature of the assay: PARP1 L713F-nLuc/akaLuc ratio relative to DMSO control (biosensor stabilization) (fold change); higher = more PARP1 biosensor stabilization (target engagement / stabilizer), active = hit call of the paper. Conditions: stock concentration (mM; final µM = stock mM x 1): 10; 24 h.
Chain of PARP1 L713F-nLuc biosensor (HCT116) (P09874 whole entry L713F, looked up): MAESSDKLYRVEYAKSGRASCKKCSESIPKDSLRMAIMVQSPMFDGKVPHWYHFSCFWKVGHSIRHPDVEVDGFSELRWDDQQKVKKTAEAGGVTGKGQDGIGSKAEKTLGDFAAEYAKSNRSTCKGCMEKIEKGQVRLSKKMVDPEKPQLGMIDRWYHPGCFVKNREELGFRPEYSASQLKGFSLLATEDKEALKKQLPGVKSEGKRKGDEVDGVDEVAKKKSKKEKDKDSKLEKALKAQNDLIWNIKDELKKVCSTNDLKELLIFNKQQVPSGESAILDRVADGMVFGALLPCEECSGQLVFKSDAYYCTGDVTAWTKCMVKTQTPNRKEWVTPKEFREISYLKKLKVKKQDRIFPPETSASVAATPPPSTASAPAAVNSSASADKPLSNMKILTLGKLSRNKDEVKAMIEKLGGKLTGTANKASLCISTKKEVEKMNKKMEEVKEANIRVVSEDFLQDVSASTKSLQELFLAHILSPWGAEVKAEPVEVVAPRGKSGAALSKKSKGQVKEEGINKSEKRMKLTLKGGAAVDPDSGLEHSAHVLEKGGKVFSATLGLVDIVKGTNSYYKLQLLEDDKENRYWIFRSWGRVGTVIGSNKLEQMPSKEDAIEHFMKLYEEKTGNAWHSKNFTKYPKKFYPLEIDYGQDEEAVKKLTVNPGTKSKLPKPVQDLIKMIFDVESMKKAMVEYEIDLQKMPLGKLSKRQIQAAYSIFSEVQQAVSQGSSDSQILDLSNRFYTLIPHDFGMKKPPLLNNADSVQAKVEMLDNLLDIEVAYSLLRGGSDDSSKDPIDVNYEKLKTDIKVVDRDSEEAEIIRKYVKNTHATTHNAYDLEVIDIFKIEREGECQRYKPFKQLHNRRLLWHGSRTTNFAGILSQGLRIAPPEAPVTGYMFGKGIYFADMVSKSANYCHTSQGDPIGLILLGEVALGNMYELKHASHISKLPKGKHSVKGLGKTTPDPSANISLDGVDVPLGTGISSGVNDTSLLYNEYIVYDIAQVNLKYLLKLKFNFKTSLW
Turning to `c1cncc(C2Nc3ccccc3-n3cccc32)c1` (stereo not drawn), the “PARP1 L713F-nLuc/akaLuc ratio” value is 0.887.
As for `Clc1ccc2c(N3CCNCC3)ccnc2c1` [7-Chloro-4-(piperazin-1-yl)quinoline], the “PARP1 L713F-nLuc/akaLuc ratio” value is 0.933.
Next, `COc1cc(C)[nH]c(=O)c1CNC(=O)c1c(C)n([C@H](C)C2CCOCC2)c2ccccc12`: 0.857.
Next, `COc1ccc2c(c1)C(c1ccc(Cl)cc1)=N[C@@H](CC(=O)O)c1nnc(C)n1-2` [I-BET762 carboxylic acid]: 0.834; `CC(C)=CCCC1=CC(=O)c2c(O)ccc(O)c2C1=O` [Deoxyshikonin]: 0.834.
Consider `C/C=C(/C)C(=O)O[C@H]1[C@@H]2[C@H](C)C(=O)O[C@@H]2C[C@@H](C)[C@@H]2C=CC(=O)[C@]21C` [Brevilin A], for which the “PARP1 L713F-nLuc/akaLuc ratio” value is 1.47.
Next, `c1ccc([C@@H]2C[C@H]2NC2CCNCC2)cc1` [GSK-LSD1 (dihydrochloride)]: 0.955; `CC[C@@H](C(N)=O)N1CCCC1=O` [Levetiracetam]: 1.19; `CN(C)NC(=O)CCC(=O)O` [Daminozide]: 0.786.
For `CC[C@@H](C(=O)[C@@H](C)[C@@H](O)[C@H](C)[C@@H]1O[C@@H]([C@@H](CC)C(=O)O)CC[C@@H]1C)[C@H]1O[C@]2(C=C[C@@H](O)[C@]3(CC[C@@](C)([C@H]4CC[C@](O)(CC)[C@H](C)O4)O3)O2)[C@H](C)C[C@@H]1C` [Salinomycin (from Streptomyces albus)], the “PARP1 L713F-nLuc/akaLuc ratio” value was 0.553.
As to `CCCC(=O)O[C@@H]1[C@@H](C)[C@@]2(O)[C@@H](C=C(CO)C[C@]3(O)C(=O)C(C)=C[C@@H]23)[C@@H]2C(C)(C)[C@]12OC(=O)CCC` [Phorbol 12,13-dibutyrate], the “PARP1 L713F-nLuc/akaLuc ratio” value is 1.36.
As to `N[C@@H](CNC(=O)C(=O)O)C(=O)O` [Dencichine], the “PARP1 L713F-nLuc/akaLuc ratio” value was 1.45.
As for `C[C@H](CCC(=O)O)C[C@H](C)C[C@H](C)C(=O)/C=C(\O)[C@H](C)C[C@H](C)C/C=C/[C@@H](C)[C@@H](O)[C@@H](C)[C@@H](O)C[C@@H]1CC[C@@](C)([C@H]2CC[C@@](C)([C@@H](C)O)O2)O1` [Ionomycin (calcium)], the “PARP1 L713F-nLuc/akaLuc ratio” value was 0.727.
As to `O=C(NO)c1cnc(NC2(c3ccccc3)CCC(F)(F)CC2)nc1`, the “PARP1 L713F-nLuc/akaLuc ratio” value was 5.69 (active).
For `CCC1(c2ccc(N)cc2)CCC(=O)NC1=O` (stereo not drawn) [Aminoglutethimide] the value was 0.862; for `COc1ccc2c(c[n+](C)c3c4cc5c(cc4ccc23)OCO5)c1OC` [Chelerythrine (chloride)], 0.843.
Take `COc1c2c3c4c(c(OC)c(=O)c5c(O)cc(OC)c(c6c(OC)cc(O)c(c1=O)c63)c54)[C@@H](C(C)=O)[C@@](C)(O)C2` [Hypocrellin A]: the “PARP1 L713F-nLuc/akaLuc ratio” value is 0.849.
For `COCC1(CO)C(=O)C2CCN1CC2` (stereo not drawn) the value was 1.09; for `CC(=O)O[C@H]1[C@H]2[C@@H](OC(=O)Cc3ccccc3)[C@@H](C)C[C@]2(OC(C)=O)C(=O)/C(C)=C/[C@@H]2[C@H](CC[C@@]13CO3)C2(C)C` [Euphorbiasteroid], 0.646.
On to `Cn1cc(C2=C(c3cn(C4CCN(Cc5ccccn5)CC4)c4ccccc34)C(=O)NC2=O)c2ccccc21`, for which the “PARP1 L713F-nLuc/akaLuc ratio” value is 1.12.
As for `CCN1CCN(C(=O)Cc2ccc(Nc3ncc(F)c(Nc4ccc(C(=O)Nc5ccccc5Cl)cc4)n3)cc2)CC1`, the “PARP1 L713F-nLuc/akaLuc ratio” value is 1.15.
Regarding `O=C(O)CNC(=O)C1C(=O)N(C2CCCCC2)C(=O)N(C2CCCCC2)C1=O` [Daprodustat], the “PARP1 L713F-nLuc/akaLuc ratio” value was 0.831.
Consider `Cc1cc(O)cc(C)c1C=C1C(=O)N(Cc2ccccc2)C(=O)N(Cc2ccccc2)C1=O`, for which the “PARP1 L713F-nLuc/akaLuc ratio” value was 1.52.
For `C=C1C[C@@H]2[C@H](CC[C@]3(C)C(=O)CC[C@@H]23)[C@@]2(C)C=CC(=O)C=C12` [Exemestane] the value was 1; for `COc1cc(C(=O)N2CC[C@@H](O)[C@@H](N)C2)cc2nc(-c3cc4ccccc4n3CC3CC3)n(C)c12` [GSK484 (hydrochloride)], 1.09.
Next, `NCCCNCCSP(=O)(O)O` [Amifostine]: 1.22.
Next, `C[C@@H]1C(=O)O[C@H]2[C@H](O)[C@@]34O[C@@H]5OC(=O)[C@H](O)[C@@]56[C@H](C(C)(C)C)[C@H](O)C(OC3=O)[C@]64[C@@]12O` (stereo partly drawn) [Ginkgolide C]: 0.961.
Consider `O=C(O)CNC(=O)c1c(O)c2ccccc2n(Cc2ccccc2)c1=O`, for which the “PARP1 L713F-nLuc/akaLuc ratio” value was 1.76.
Next, `CCc1c(C(=O)C(N)=O)c2c(OCC(=O)O)cccc2n1Cc1ccccc1`: 0.845; `CC[C@@]1(O)C(=O)OCc2c1cc1n(c2=O)Cc2cc3ccccc3nc2-1` [Camptothecin]: 0.495.
Turning to `CC(O)(CS(=O)(=O)c1ccc(F)cc1)C(=O)Nc1ccc(C#N)c(C(F)(F)F)c1` (stereo not drawn) [Bicalutamide], the “PARP1 L713F-nLuc/akaLuc ratio” value was 0.786.
For `Cn1cc(C2=C(c3cn(C4CCN(Cc5ccccn5)CC4)c4ccccc34)C(=O)NC2=O)c2ccccc21` [Enzastaurin], the “PARP1 L713F-nLuc/akaLuc ratio” value was 0.72.
On to `O=C(NO)c1cnc(NC2(c3cccc(F)c3)CCCCC2)nc1`, for which the “PARP1 L713F-nLuc/akaLuc ratio” value was 0.756.
